Shown are actives, neighbours in structure and some others; about 19% of the full set was active somewhere.
HT1080 IDH1KD tx: kills HT-1080 cells with IDH1 knockdown | AID 686971 | Potency, µM (doses to about 46.1 µM), inactives show at the highest dose activity, negative = toxicity, usual class: cytotoxic | HT-1080 IDH1 knockdown viability, ATP luminescence, 48 h | 2% of 360,000 active;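 note: potency is the fitted concentration of half-maximal effect; 0% = DMSO wells and -100% = cell-free medium wells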
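Viability of IDH1-knockdown HT-1080 fibrosarcoma cells was assessed by CellTiter-Glo after 48 h at 37 °C with titrated compound; concentration-effect curves were classified by fit quality and response size.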
ELG1 repair inh: ELG1-dependent DNA repair inhibition | HEK293T ELG1-luciferase reporter, luminescence, 16 h; DNA damage induced by 5-fluorouridine | Potency, µM (series often up to 46.1 µM), without a hit: at the highest dose activity change, negative = inhibition, most hits filed as inhibitors | 2.3% of 330,000 active | AID 504467; note: potency is the fitted concentration of half-maximal effect; nearly all actives have a fitted effect of over 55% in size
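In this reporter screen, reduction of luminescence relative to DMSO vehicle indicated activity. Compounds and 5-fluorouridine were added together to 2,000 cells per well, incubated for 16 hr at 37 °C, then developed with ONE-Glo.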
DT40 TDP1 CPT: growth inhibition of DT40 Tdp1-/-;hTDP1 cells with camptothecin (screen for TDP1 inhibitors); 12% of 420,000 active; chicken DT40 Tdp1-/-;hTDP1 cells + 20 nM CPT, ATP luminescence, 48 h; Potency, µM (series often up to 46.2 µM), for the others: at the top dose activity change, negative = growth inhibition, hits mostly inhibitors; note: potency is the fitted concentration of half-maximal effect; nearly all actives have a fitted effect of over 55% in size
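Chicken DT40 Tdp1-/- cells stably complemented with human TDP1 were seeded at 400 cells/well in medium containing 20 nM camptothecin, exposed to pin-transferred compounds, and grown at 37 °C for at least 48 hr. Viability was read as ATP luminescence.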
IL-1B inflam inh: inflammasome signaling inhibition, IL-1 beta readout; THP-1 LPS/ATP IL-1B secretion, AlphaLISA, 16 h; hits give low values; activity change, % at 57.5 µM; 4.7% of 360,000 active; AID 743279; in the data active = activity change below about -50%; inconclusive = mostly about -30% to -49%
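THP-1 cells pretreated 1 hr with compounds (up to 57.5 uM final), then stimulated with LPS (250 ng/mL final) plus ATP (1.25 mM final); secreted IL-1B measured by AlphaLISA after 16 hr, decreased signal indicating inhibition.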
HT1080-NT tox: kills 2HG-producing HT-1080-NT fibrosarcoma cells. Potency, µM (doses to about 46.1 µM), inactives show at the top dose activity, negative = less viability, most hits filed as cytotoxic. 1.6% of 360,000 active. HT-1080-NT fibrosarcoma viability, CellTiter-Glo ATP luminescence, 48 h;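 note: NT is the 2HG producing partner of a matched IDH1 knockdown line; potency is the fitted concentration of half-maximal effect; 0% = DMSO-treated cells and -100% = media-only wells without cells; nearly all actives have a fitted effect of over 55% in size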
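A 48-hour cytotoxicity screen used HT-1080-NT cells plated 2 hours before compound delivery. ATP-based CellTiter-Glo luminescence measured viability, normalized to DMSO and no-cell controls.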
DT40 TDP1 no CPT: qHTS for Inhibitors of human tyrosyl-DNA phosphodiesterase 1 (TDP1): qHTS in cells in absence of CPT; DT40 Tdp1-/- hTDP1 cells, no CPT, ATP luminescence, 48 h; Potency, µM (titrated, usually from 46.2 µM), for the others: at the highest dose activity change, negative = growth inhibition, hits mostly inhibitors; 15% of 420,000 active; note: potency is the fitted concentration of half-maximal effect; nearly all actives have a fitted effect of over 55% in size
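No-CPT arm: Tdp1-/-;hTDP1 DT40 cells (400/well) plus compounds, incubated ≥48 hr at 37 °C. Readout CellTiter-Glo luminescence.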
Active calls of the source: *; [ ] = remark or other dose. Unless noted, calls come from the whole dose curve; as a rule, active = well fitted curve in the direction sought with a large enough effect; inconclusive = small, poorly fitted or top-dose-only effect, or another doubt; inactive = no such curve, though single readings can be large; an effect the other way counts as inactive or inconclusive. Unless noted, % is set by controls: 0 for no effect and ±100 for the full control effect.

What do the screens show for `CCOc1cc(N2CCOCC2)c(OCC)cc1NC(=O)c1ccc(S(=O)(=O)N(C)C)cc1`?
HT1080 IDH1KD tx: 11%; ELG1 repair inh: inconclusive; DT40 TDP1 CPT: inconclusive; IL-1B inflam inh: -14; HT1080-NT tox: -12%; DT40 TDP1 no CPT: inconclusive

Results for COc1ccc(/C=C2\SC(=S)N(CCCC(=O)Nc3cc(C)on3)C2=O)cc1OC ?
HT1080 IDH1KD tx: 20%; ELG1 repair inh: 7.3µM*; DT40 TDP1 CPT: 2%; IL-1B inflam inh: 5; HT1080-NT tox: 16%; DT40 TDP1 no CPT: -19%

What do the screens show for `Nc1ccn([C@@H]2O[C@H](C(=O)NCC(F)(F)F)[C@@H](O)[C@H]2O)c(=O)n1`?
HT1080 IDH1KD tx: 28%; DT40 TDP1 CPT: 9%; IL-1B inflam inh: 21; HT1080-NT tox: 22%; DT40 TDP1 no CPT: 8%

Results for CCOc1ccc2nc(SCC(=O)NCc3ccc(OC)c(OC)c3)[nH]c2c1 ?
HT1080 IDH1KD tx: 3%; ELG1 repair inh: inconclusive; DT40 TDP1 CPT: 15µM*; IL-1B inflam inh: -7; HT1080-NT tox: 5%; DT40 TDP1 no CPT: inconclusive

How did N=c1n(CCN2CCOCC2)c2ccccc2n1CC(=O)c1ccc(Cl)c(Cl)c1 do in these assays?
HT1080 IDH1KD tx: inconclusive; ELG1 repair inh: inconclusive; DT40 TDP1 CPT: inconclusive; IL-1B inflam inh: -7; HT1080-NT tox: -23%; DT40 TDP1 no CPT: 18µM*

What do the screens show for `CN(C)C(=O)/C(=C\c1ccc(-c2cccc([N+](=O)[O-])c2)o1)NC(=O)c1ccccc1`?
HT1080 IDH1KD tx: -9%; ELG1 repair inh: 21µM*; DT40 TDP1 CPT: 15µM*; IL-1B inflam inh: -16; HT1080-NT tox: 0%; DT40 TDP1 no CPT: 16µM*

How did CCC(=O)Nc1ccc(NC(=O)CSc2nnnn2-c2ccc(OC)cc2)cc1 do in these assays?
HT1080 IDH1KD tx: 1%; ELG1 repair inh: 0%; DT40 TDP1 CPT: -10%; IL-1B inflam inh: 8; HT1080-NT tox: 0%; DT40 TDP1 no CPT: -19%

How did COc1ccc(C)cc1NC(=O)Nc1ccccc1 do in these assays?
HT1080 IDH1KD tx: 0%[9.24 µM]; ELG1 repair inh: 7%; DT40 TDP1 CPT: -18%; IL-1B inflam inh: inconclusive; HT1080-NT tox: 0%; DT40 TDP1 no CPT: -19%

Results for CCc1ccccc1N(C)C ?
DT40 TDP1 CPT: -26%; DT40 TDP1 no CPT: -27%

What do the screens show for `O=C(CN(Cc1ccccc1)C(=O)c1cccc([N+](=O)[O-])c1)Nc1c(Cl)cc(Cl)cc1Cl`?
HT1080 IDH1KD tx: -15%; ELG1 repair inh: -19%; DT40 TDP1 CPT: 8.2µM*; IL-1B inflam inh: -1; HT1080-NT tox: -16%; DT40 TDP1 no CPT: 12µM*

What do the screens show for `O=C(c1cc(F)ccc1F)C1CCCN(Cc2cccn2-c2ccccn2)C1` (stereo not drawn)?
HT1080 IDH1KD tx: -6%; ELG1 repair inh: 4%; DT40 TDP1 CPT: inconclusive; IL-1B inflam inh: inconclusive; HT1080-NT tox: -10%; DT40 TDP1 no CPT: inconclusive

How did Cn1c(=O)c2c(nc(N/N=C/c3ccc(OC(=O)c4ccco4)cc3)n2Cc2ccccc2Cl)n(C)c1=O do in these assays?
HT1080 IDH1KD tx: 1%; ELG1 repair inh: 16µM*; DT40 TDP1 CPT: 6.5µM*; IL-1B inflam inh: 38; HT1080-NT tox: -4%; DT40 TDP1 no CPT: 8.2µM*

Results for CCN(CC)S(=O)(=O)c1ccc(=O)n(CC(=O)N2Cc3ccccc3CC2C(N)=O)c1 (stereo not drawn) ?
HT1080 IDH1KD tx: 0%; ELG1 repair inh: 3%; DT40 TDP1 CPT: 7%; IL-1B inflam inh: 7; HT1080-NT tox: 2%; DT40 TDP1 no CPT: 7%

Results for C#CCOCCOCCOCCNc1nc(N2CCN(C(=O)Cn3cc(CCCN=C(N)N)nn3)CC2)nc(N2CCN(C(=O)[C@H]([C@@H](C)CC)n3cc(CCCCN)nn3)CC2)n1 ?
HT1080 IDH1KD tx: 11%; ELG1 repair inh: inconclusive; DT40 TDP1 CPT: -27%; IL-1B inflam inh: -7; HT1080-NT tox: 7%; DT40 TDP1 no CPT: -6%

What do the screens show for `O=c1c2ccccc2nc2n1C(CSc1ccc(F)cc1)CS2` (stereo not drawn)?
HT1080 IDH1KD tx: 1%; ELG1 repair inh: -20%; DT40 TDP1 CPT: 1%; IL-1B inflam inh: 14; HT1080-NT tox: 19%; DT40 TDP1 no CPT: 3%

How did Cc1cccc(C(=O)Nc2nc(C)c(C(=O)Nc3ccc4c(c3)CCC4)s2)c1 do in these assays?
HT1080 IDH1KD tx: inconclusive; ELG1 repair inh: inconclusive; DT40 TDP1 CPT: 23µM*; IL-1B inflam inh: 3; HT1080-NT tox: 11µM*; DT40 TDP1 no CPT: inconclusive

What do the screens show for `O=C(O)c1cc2ncc(CCO)cn2n1`?
HT1080 IDH1KD tx: 4%; ELG1 repair inh: 8%; DT40 TDP1 CPT: 0%; IL-1B inflam inh: 14; HT1080-NT tox: 3%; DT40 TDP1 no CPT: -8%

Results for C=Cc1ccc(CC2(C)C(=O)Nc3ccc(-c4cccnc4)cc32)cc1 (stereo not drawn) ?
HT1080 IDH1KD tx: -20%; DT40 TDP1 CPT: inconclusive; IL-1B inflam inh: 60; HT1080-NT tox: inconclusive; DT40 TDP1 no CPT: 4.6µM*

How did Cc1c(C(=O)NCCS(=O)(=O)N2CCN(c3ccccc3F)CC2)cccc1[N+](=O)[O-] do in these assays?
HT1080 IDH1KD tx: inconclusive; ELG1 repair inh: 15µM*; DT40 TDP1 CPT: inconclusive; IL-1B inflam inh: 17; HT1080-NT tox: inconclusive; DT40 TDP1 no CPT: 21µM*

What do the screens show for `O=C(NCC(=O)N(Cc1cccs1)C(C(=O)NC1CCCCC1)c1ccco1)c1ccco1` (stereo not drawn)?
HT1080 IDH1KD tx: 6%; ELG1 repair inh: inconclusive; DT40 TDP1 CPT: -19%; IL-1B inflam inh: -5; HT1080-NT tox: 7%; DT40 TDP1 no CPT: -25%

Results for COc1ccc(CCN(C)CCc2ccc(OC)c(OC)c2)cc1OC ?
HT1080 IDH1KD tx: -4%; DT40 TDP1 CPT: inconclusive; IL-1B inflam inh: 0; HT1080-NT tox: 1%; DT40 TDP1 no CPT: -19%

How did COc1cccc2cc(-c3cn4c(n3)sc3cc(F)ccc34)c(=O)oc12 do in these assays?
DT40 TDP1 CPT: 5%; DT40 TDP1 no CPT: -4%

How did COC(=O)c1ccc(OC(=O)c2ccc(OCc3c(C)noc3C)c(OC)c2)cc1 do in these assays?
ELG1 repair inh: 11%

What do the screens show for `CC(CCc1ccccc1)NC(=O)CCNC(=O)Cn1ccc2ccccc2c1=O` (stereo not drawn)?
HT1080 IDH1KD tx: -1%; ELG1 repair inh: 9%; DT40 TDP1 CPT: 11%; IL-1B inflam inh: -4; HT1080-NT tox: 3%; DT40 TDP1 no CPT: -3%

Screening data from PubChem BioAssay.
